# The list shows a part of the results. The hit rate among all sequences tested is not known here.
# B1: VH:VL chains; a variant is named by its letters at X, in order (parent)
# chain 1: QVQLVQSGAEVKKPGASVKVSCKASGYTFTDYXMHWVRQAPGQGLEWMGXVNPNXXXTTYNQKFEGRVTMTTDTSTSTAYMELRSLRSDDTAVYYCARXNXLDXWGQGTTVTVSS
# chain 2: DIQMTQSPSSLSASVGDRVTITCSVSSSVSSIYLHWYQQKPGKAPKLLIYSTSNLASGVPSRFSGSGSGTDFTLTISSLQPEDFATYYCQVYSGYPLTFGGGTKVEIK
# Variants of: B1
# Assay: yeast display scFab, FACS + sequencing
# Settings: with MET
# How it was run: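 Antigen binding was called positive for sequences present in both antigen-positive samples and negative for those present only in the input. These calls came from deep sequencing, in two replicates, of round-3 sorted and input populations from a heavy-chain CDR mutant scFab yeast surface library. The library was first enriched twice magnetically on HGFR-Fc-coated Protein A beads and then by FACS, gating the top 50% antigen-positive cells after 3 h labelling at room temperature with 1 nM HGFR-Fc plus anti-Myc in PBSB with 1% milk.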
row,Variant,antigen binding call
1,DKEGGDAS,no binding
2,DKEGGDVA,no binding
3,DTAEDFGV,no binding
4,YKGRGAGY,binds
5,VGGTSDVF,no binding
6,DGGKNDGS,no binding
7,DTKRTAGD,no binding
8,YRRRGVGS,binds
9,YRRRGYGD,binds
10,YRRRGAGD,binds
11,YRREGAGD,binds
12,VTGEDDVA,no binding
13,DEGGTDVD,no binding
14,DRGGDDLV,no binding
15,DARGGDVY,no binding
16,YRRRGVGD,binds
17,YRRRGDGD,binds
18,SEARSDVF,no binding
19,DARGGDWV,no binding
20,YRRGDSGV,binds
21,YRRGASGV,binds
22,YAGGDSGV,no binding
23,DRRGDDGV,no binding
24,YTRGAAGV,no binding
25,ARRGAAGV,no binding
26,DARADSLV,no binding
